High-throughput results from PubChem BioAssay.
NSD2 inh – NSD2 (human) methyltransferase inhibition; O96028; NSD2 peptide methylation, AlphaScreen, 120 min; inhibition, % at 12.5 µM; 0.54% of 310,000 active; in the data active means inhibition above about 50%
Shn3 inh set2 – Schnurri-3 reporter inhibition in Clone20 osteoblasts | 0.52% of 360,000 active | Clone20 osteoblast Shn3 3'UTR firefly luciferase, 24 h | inhibition, % at 12.5 µM;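 active means mean inhibition of at least 75% with every replicate also reaching 75%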
PAX8 inh HTS – inhibitors of PAX8 transcriptional activity in RMG-I cells; RMG-I TPO-luciferase reporter, SteadyGlo, 24 h; 1.2% of 360,000 active; AID 652154; inhibition, % at 12.6 µM;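 active means mean replicate inhibition at least 60% with every replicate also reaching 60%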;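 further: luciferase light reporting Pax8 driven TPO promoter activity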
LMP1 NFkB inh – Epstein-Barr LMP1 NF-kappaB reporter inhibition. AID 504558. 0.69% of 350,000 active. inhibition, % at 12.5 µM. LMP1-induced NF-kappaB luciferase reporter cells, luminescence; in the data active means inhibition above about 41%
N-glyco inh – blocks N-linked glycosylation in D54 reporter cells. D54 ERlucT glycosylation luciferase reporter, 24 h; percent of 100 nM tunicamycin response. reporter increase, % at 12.5 µM. 0.23% of 360,000 active. AID 588692;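 active means mean luciferase reporter signal, scaled so untreated is 0 and the glycosylation-blocking control 100, at or above a set limit in every replicate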;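 further: luciferase carries N-glycosylation sites so blocking glycosylation raises the light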
Env fusion inh – HIV envelope-mediated fusion inhibition; HeLa-JRFL Env/CEM21 cell fusion, luciferase; 1.1% of 360,000 active; inhibition, % at 12.3 µM;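 active means mean replicate inhibition score of at least 50 and every replicate individually at or above 50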
AlphaScreen art – interferes with AlphaScreen signal, flagging NSD2 false positives; 9.4% of 1,500 active; shares compounds with NSD2 inh; AlphaScreen artifact counterscreen, preloaded methylated H4 peptide; AC35, µM (titrated, usually from 10 µM); call rule not given here
A number is an active result; i = inactive; nt = no result shown. In the library only some 2.8% were active in any assay of this set; here they are far more common.

SMILES	NSD2 inh	Shn3 inh set2	PAX8 inh HTS	LMP1 NFkB inh	N-glyco inh	Env fusion inh	AlphaScreen art
CCN1C[C@]2(CO)CC[C@H](OC)[C@@]34C2[C@H](OC)[C@@](O)(C13)[C@@]1(O)C[C@H](OC)[C@H]2C[C@@H]4[C@@H]1[C@H]2OC	57	i	i	i	i	i	i
CCN(CCNc1ccc([N+](=O)[O-])c2cccnc12)S(=O)(=O)c1ccccc1	i	i	i	i	i	i	nt
COc1cc(C(=O)NN=Cc2ccc(N(CCCl)CCCl)cc2)cc(OC)c1OC	i	i	i	i	i	i	nt
CN1C(=O)NC(=O)/C(=C/c2ccc([N+](=O)[O-])o2)C1=O	59	nt	i	nt	nt	i	i
CCC(C)NC(=O)c1c(N)n(CCCOC)c2nc3ccccc3nc12 (stereo unspecified)	106	i	nt	i	i	i	i
CCN1CCN(c2ccc(N)cc2)CC1	57	i	i	i	i	i	i
C[C@H]1CN([C@@H](C)CO)C(=O)CCCn2cc(nn2)CO[C@H]1CN(C)C(=O)Oc1ccc2ccccc2c1	nt	nt	nt	nt	nt	i	nt
Cn1c(O)c(/C=C2\C=Nc3ccc(Br)cc32)c(=O)n(C)c1=O	i	i	i	i	i	i	nt
N#Cc1cccc(-c2ccc([C@H]3[C@@H](CO)N4CCCCN(C(=O)Cc5ccncc5)C[C@H]34)cc2)c1	nt	nt	i	nt	nt	nt	nt
CCNC(=S)NCCC1=c2ccccc2=N/C1=C\c1c(O)n(C)c(=O)n(C)c1=O	55	i	i	i	i	i	i
CSc1ncc(/C=C2/C(=O)NC(=O)N(c3ccc(C)cc3)C2=O)cn1	i	i	i	i	i	i	nt
C/C=C/c1ccc(C2[C@@H]3CN(Cc4cocn4)C[C@H]2N3)cc1 (stereo partly specified)	nt	nt	i	nt	nt	nt	nt
Cn1c(O)c(/C=C/C=Nc2ccccc2)c(=O)n(C)c1=S	55	i	i	i	i	i	i
O=C1NC(=S)NC(=O)C1=Cc1ccc(Br)s1	52	i	i	i	i	i	i
N#Cc1cccc(-c2ccc([C@H]3[C@@H](CO)N4CCCCN(C(=O)Cc5ccccc5)C[C@H]34)cc2)c1	nt	nt	i	nt	nt	nt	nt
O=C(Cc1ccccn1)N1CCCCN2[C@H](CO)[C@@H](c3ccc(Br)cc3)[C@H]2C1	nt	nt	i	nt	nt	nt	nt
CCN1CCN(c2ccc(N)cc2C)CC1	60	i	i	i	i	i	i
CCCN1[C@@H]2c3ccc(-c4cccc(C(=O)N(C)C)c4)c(=O)n3C[C@H]1[C@H](CO)[C@H]2C(=O)OC	nt	nt	i	nt	nt	i	nt
CN1C(=O)/C(=C\c2ccc(Br)s2)C(=O)NC1=S	i	i	i	i	i	i	nt
Cc1ccc(/C=C2/C(=O)NC(=O)N(C)C2=O)cc1	i	i	i	i	i	i	nt
